The entries come from a sample that favours hits as a whole.
IDH1 R132H inh: IDH1 R132H (human) inhibition; inhibition, % at 10 µM; 0.18% of 70,000 active; IDH1 R132H reductase, diaphorase/resazurin fluorescence, 60 min; AID 624101; in the data active = inhibition above about 34%;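 also: 0% = DMSO and 100% = no enzyme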
* hit, by the source's call.

SMILES	IDH1 R132H inh
N#CC(C#N)=Cc1cc(O)c(O)c(O)c1	33.3*
N#CC(C#N)=Cc1ccc(O)cc1	0.6
Oc1ccc2c3c1OC1c4[nH]c5c(c4CC4(O)C(C2)N(CC2CC2)CCC314)CC1(O)C2Cc3ccc(O)c4c3C1(CCN2CC1CC1)C5O4 (stereo not given)	-6.3
